Screening results deposited in PubChem by several laboratories.
BoNT F protease: blocks Botulinum neurotoxin F light chain protease; Multiplex microsphere protease cleavage assay, flow cytometry; inhibition, % at 10 µM; actives 0.22% (n = 360,000); AID 588497; in the data active = inhibition above about 35%, passing the limit was not always enough; inconclusive = no clear call, values can overlap the other calls; note: plate controls were buffer without enzyme for full effect and enzyme alone for no effect
BoNT A protease: blocks Botulinum neurotoxin A light chain protease; multiplex microsphere protease substrate cleavage, flow cytometry; inhibition, % at 10 µM; actives 0.17% (n = 360,000); AID 588499; note: plate controls were buffer without enzyme for full effect and enzyme alone for no effect
Anthrax LF prot: inhibitors of Bacillus anthracis lethal factor protease | multiplex microsphere protease cleavage assay, LF | inhibition, % at 10 µM | actives 0.12% (n = 360,000); note: plate controls were buffer without enzyme for full effect and enzyme alone for no effect
Target sequence (P15917 whole entry, looked up): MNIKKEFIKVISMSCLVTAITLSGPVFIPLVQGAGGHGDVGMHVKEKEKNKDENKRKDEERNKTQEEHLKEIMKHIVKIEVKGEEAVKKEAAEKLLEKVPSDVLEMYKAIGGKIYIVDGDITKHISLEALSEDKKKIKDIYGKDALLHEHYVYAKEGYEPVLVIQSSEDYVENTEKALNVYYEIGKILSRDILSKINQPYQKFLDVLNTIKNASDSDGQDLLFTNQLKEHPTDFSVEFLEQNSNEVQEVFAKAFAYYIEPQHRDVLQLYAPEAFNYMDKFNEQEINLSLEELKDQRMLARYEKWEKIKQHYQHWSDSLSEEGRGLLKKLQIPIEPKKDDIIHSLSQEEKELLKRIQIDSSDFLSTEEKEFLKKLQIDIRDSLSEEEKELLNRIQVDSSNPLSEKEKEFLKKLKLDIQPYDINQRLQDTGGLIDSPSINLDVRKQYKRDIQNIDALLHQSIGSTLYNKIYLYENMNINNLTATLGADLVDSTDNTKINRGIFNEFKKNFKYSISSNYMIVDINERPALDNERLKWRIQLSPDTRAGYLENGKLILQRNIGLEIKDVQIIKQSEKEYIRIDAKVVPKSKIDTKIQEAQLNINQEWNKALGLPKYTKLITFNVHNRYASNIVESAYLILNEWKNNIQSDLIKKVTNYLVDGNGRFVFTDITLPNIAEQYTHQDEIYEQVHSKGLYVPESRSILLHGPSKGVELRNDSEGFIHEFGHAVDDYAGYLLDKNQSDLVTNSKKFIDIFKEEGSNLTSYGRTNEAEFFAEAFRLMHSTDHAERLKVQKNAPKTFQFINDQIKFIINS
Vc quorum ag: inducers of Vibrio cholerae quorum light production without autoinducers | AID 588436 | actives 0.16% (n = 350,000) | activation, % at 18.7 µM | V. cholerae BH1578 lux reporter, luminescence, 6 h; in the data active = activation mostly above about 9.7%, no sharp cut-off; inconclusive = no clear call, values can overlap the other calls; inactive = mostly below about 3.7%
MazEF act: activators of E. coli MazEF toxin-antitoxin RNase; P0AE70; FAM/BHQ RNA-DNA oligo cleavage fluorescence, 5 h; activation, % at 20 µM; actives 0.32% (n = 350,000); in the data active = activation above about 50%
Autofluor counter: compound fluorescence in toxin protease inhibitor counterscreen; fluorescence intensity (concentration not given with the values); actives 3.1% (n = 360,000); compound autofluorescence counterscreen, microsphere flow cytometry; hits give high values; AID 624483; in the data active = fluorescence intensity above about 16000; inconclusive = no clear call, values can overlap the other calls
Numbers without * were called inactive; i = inactive; ? = inconclusive; nt = no result shown. Sampled rows, rich in hits. Any-hit rate of the full collection: about 3.9%. Cut-off read from the data, not from the text of the source, unless noted: active = inhibition above about 30%; inconclusive = no clear call, values can overlap the other calls; inactive = below that.

SMILES | BoNT F protease | BoNT A protease | Anthrax LF prot | Vc quorum ag | MazEF act | Autofluor counter
CN(C)/C=C/C(=O)c1ccc(Br)s1 | 0.8 | 0.2 | -1.5 | -0.2 | 7.7 | 4266
Cc1ccc(C2CC(=O)N3CN(Cc4ccco4)CSC3=C2C#N)cc1 (stereo not given) | -1.8 | 0.0 | -2.2 | i | 2.5 | 20926*
Cc1nc(Sc2ccccc2)c(C#N)cc1-c1ccccc1 | -14.1 | -2.0 | -2.3 | -0.3 | -10.5 | 12117
Cc1ccc(C)c(OCCn2cc(/C=C(\C#N)C(=O)NCC3CCCO3)c3ccccc32)c1 (stereo not given) | -5.0 | 0.0 | 0.5 | i | -37.5 | 2160
CC1CN(C(=O)CCC(=O)NC2CCCCC2)c2ccccc2S1 (stereo not given) | 9.7 | -0.1 | 6.2 | -0.2 | 2.0 | 6110
CC1CCN(C(=O)COC(=O)C2CCN(S(=O)(=O)c3c(Cl)cccc3Cl)CC2)CC1 | nt | nt | nt | -0.9 | -2.2 | nt
CNS(=O)(=O)c1ccc(CCC(=O)N2CCOCC2)cc1 | ? | 2.7 | -5.8 | -0.8 | 6.8 | 3301
O=C(NCc1ccc2c(c1)OCO2)c1ccc(-n2cnnn2)cc1 | 0.2 | ? | 1.4 | -0.2 | -1.1 | 16294*
COc1ccccc1NC(=O)CN1CCN(CC(=O)Nc2ccc(OCc3ccccc3)cc2)CC1 | -2.1 | -0.4 | -5.5 | 0.5 | 3.8 | 3801
O=C(c1cccc(Cl)c1)N1CCCC(C(=O)N2CCN(c3ccccc3)CC2)C1 (stereo not given) | -4.2 | -1.8 | -2.2 | -0.3 | -0.2 | 5649
CC(=O)N(C1=C(N2CCOCC2)C(=O)c2ccccc2C1=O)c1ccc(C(=O)O)cc1 | -9.6 | -0.2 | -5.6 | 0.9 | -2.6 | 5953
COc1ccc(C)cc1NC(=O)c1ccc(NC(=O)CC2SC(N3CCCC3)=NC2=O)cc1 (stereo not given) | -0.2 | 0.2 | -6.9 | 7.6* | 4.7 | 6223
COC(=O)c1ccc(-n2cncn2)c(F)c1 | -1.9 | ? | -1.0 | 1.2 | 3.8 | 23526*
CSc1ccc(Cl)c(C(=O)NCC(C)C)c1 | 9.4 | -0.4 | -1.3 | i | 5.9 | 5846
O=C(CSc1nnc(-c2cccnc2)n1Cc1ccco1)Nc1cccc(O)c1 | -3.8 | -0.6 | -1.1 | -0.2 | 0.4 | 4548
Cn1c(=O)oc2cc(S(=O)(=O)NCCN3CCCCCC3)ccc21 | -13.4 | ? | -4.9 | -1.4 | 1.8 | 21921*
CCC(C(=O)Nc1cccc(S(=O)(=O)N(C)c2ccccc2)c1)c1ccccc1 (stereo not given) | -3.9 | -0.4 | -5.5 | 0.9 | 2.6 | 5948
Cc1ccc(NC(=O)CS(=O)CC(=O)NC(C)CCc2ccco2)cc1Cl (stereo not given) | -0.1 | 0.9 | -1.5 | -0.6 | -25.5 | 23396*
Cc1ccc(S(=O)(=O)N2CCC(C(=O)OCC(=O)N3CCCC(C)C3)CC2)cc1C (stereo not given) | -7.8 | -4.8 | 1.4 | -0.6 | 0.6 | 6708
CCc1c(C(=O)NNC(=S)NCC2CCCO2)csc1C (stereo not given) | -1.6 | 0.1 | 1.5 | -0.4 | 1.5 | 2470
CCOC(=O)c1c(-c2ccccc2)csc1NC(=O)c1ccc(N2C(=O)CCC2=O)cc1 | 0.7 | 1.4 | 1.1 | -0.2 | -0.1 | 22792*
CCc1nc2ccc(C(=O)NCC3CCCCC3)cn2c1N(C)Cc1ccc(OC)cc1 | -8.9 | 0.1 | -6.1 | i | nt | 3602
NC(=O)Cn1c(=O)n(Cc2ccco2)c(=O)c2c3c(sc21)CCCCC3 | 8.0 | ? | -1.1 | -2.2 | -8.2 | 18631*
CC(C)(C)OC(=O)N1CCC[C@H]1c1nnc(SCc2ccc(Cl)cc2)o1 | -2.1 | -0.7 | 3.0 | -0.3 | -1.0 | 5937
CN1C(=O)/C(=C/c2cccc(Cl)c2)Sc2ccc(C(=O)N3CCCC3)cc21 | nt | nt | nt | nt | -5.9 | nt
SMILES | BoNT F protease | BoNT A protease | Anthrax LF prot | Vc quorum ag | MazEF act | Autofluor counter
CCOC(=O)CN(C(=O)c1snc(C(N)=O)c1N)C(C(=O)NC1CCCCC1)c1ccc(F)cc1 (stereo not given) | nt | nt | nt | -0.3 | 4.2 | nt
COc1ccc(CN2C(=O)c3ccccc3C2C(=O)NC2CCCC(C)C2C)c(OC)c1 (stereo not given) | -12.4 | -4.2 | 2.7 | i | 2.4 | 4070
CCC1CCCCN1CCNS(=O)(=O)c1ccc2c(c1)oc(=O)n2C (stereo not given) | -1.0 | -0.6 | -2.2 | i | 10.1 | 6911
Cn1cnnc1SCC(=O)NCCc1ccccc1 | -6.5 | -3.4 | -3.3 | 2.4 | -2.4 | 23752*
Cc1cc2n(n1)C(c1ccccc1)Nc1ccccc1-2 (stereo not given) | -3.2 | -1.5 | -1.4 | i | 1.9 | 16831*
O=[N+]([O-])c1ccc(NC2CCN(Cc3ccccc3)CC2)c2ccncc12 | 1.9 | 5.3 | 3.7 | -0.7 | 58.1* | 5331
COc1cnn(-c2cccc(Cl)c2)c(=O)c1Cl | 6.1 | 0.5 | 3.6 | -0.4 | -4.4 | 4293
O=C(CSCCc1ccccn1)Nc1ccccn1 | -6.2 | 0.5 | -5.1 | nt | -22.1 | 3293
COc1cc2c(cc1NC(=O)C(C)N1CCN(S(=O)(=O)c3ccc(C)c(C)c3)CC1)oc1ccccc12 (stereo not given) | -1.9 | 0.6 | 0.0 | i | 5.7 | 16646*
Cc1cc(C(=O)CSCCCn2c(=O)[nH]c3ccccc32)c(C)n1C | -5.1 | 0.4 | -7.4 | nt | 7.0 | 2276
CCOC(=O)/C=C1\SCC(=O)N1CC(=O)c1ccc[nH]1 | 4.6 | 2.2 | 1.9 | i | 6.4 | 21362*
Cc1cc(C)cc(NC(=O)N2CCN(S(C)(=O)=O)CC2)c1 | 3.9 | 0.6 | -8.8 | i | 4.1 | 4031
CCN1C(=O)CC(N2CCN(c3ccc(C(=O)c4ccncc4)cc3)CC2)C1=O (stereo not given) | -1.6 | ? | -3.1 | -2.7 | -2.0 | 20385*
COc1cc(S(=O)(=O)NCc2cccnc2)ccc1F | 0.3 | 0.8 | -3.5 | 11.1 | 4.7 | 21999*
Cc1ccc(NC(=O)CSc2nnc(-c3ccncc3)n2C)cc1C | -5.9 | ? | -3.4 | i | 1.1 | 20661*
O=C(O)CCCC(=O)Nc1cccc(-c2nc3ccccc3[nH]2)c1 | -2.8 | -0.4 | 3.2 | -2.9 | 2.1 | 16669*
O=C1/C(=C/c2ccc([N+](=O)[O-])cc2)C=C(c2ccccc2)N1c1ccc(O)cc1 | -3.7 | 0.9 | -14.1 | i | 15.3 | 22121*
COc1ccc(OC)c(NC(=O)C2(C)CCN2Cc2ccsc2)c1 (stereo not given) | 6.4 | -0.6 | 2.6 | -0.3 | nt | 3542
O=C1CC(NS(=O)(=O)c2ccccc2)CN1c1ccc2c(c1)OCCO2 (stereo not given) | 7.4 | -1.0 | -1.6 | -0.3 | 8.5 | ?
CCCCN(C)C1=CC2=CC(=C(C#N)C#N)CCC2CC1 (stereo not given) | 108.7* | 8.6 | 38.5* | -0.3 | nt | 49793*
CC(C)[C@H](NC(=O)c1cccc(S(=O)(=O)N2CCOCC2)c1)C(=O)OCC(=O)Nc1cccc(Br)c1 | 7.3 | -0.2 | -0.4 | i | -7.4 | 3327
CC(C(=O)c1ccc(Cl)cc1Cl)n1cncn1 (stereo not given) | 2.4 | 0.5 | -3.5 | 0.8 | 5.4 | 4175
